Bioassay records: PubChem BioAssay, National Center for Advancing Translational Sciences (NCATS)
NPC1 prom act = activators of NPC1 promoter; AID 485313; Potency, µM (doses to about 9.22 µM), usual class: activators; 320,000 tested, 2.4% active; Huh7 NPC1 promoter luciferase reporter, 24 h; also: nearly all actives have a fitted effect of over 60% in size
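Stably transfected Huh7 (NPC1 promoter→luciferase), 1500 cells/well in Opti-MEM + 10% FBS, 2 h settle, then compound 24 h at 37 °C. Luminescence after 10 min with Amplite reagent.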
ELG1 genotox = induces genotoxicity in HEK293T cells with luciferase-tagged ELG1. HEK293T ELG1-luciferase reporter, luminescence, 16 h. Potency, µM (top dose mostly 46 µM), usual class: activators. 330,000 tested, 1.3% active; also: nearly all actives have a fitted effect of over 60% in size
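Genotoxicity was scored as increased ELG1-luciferase reporter signal, measured by ONE-Glo luminescence (30 min, room temperature). Compound or vehicle exposure of the HEK293T reporter cells lasted 16 hr at 37°C.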
FLuc counter = inhibits or activates purified firefly luciferase, miR-21 counter-screen; purified FLuc, Km substrates, luminescence inhibition; 360,000 tested, 6.9% active; P08659; Potency, µM (top dose mostly 57.5 µM), hits mostly inhibitors; AID 588342; also: nearly all actives have a fitted effect of over 55% in size
Target sequence (P08659 whole entry, looked up): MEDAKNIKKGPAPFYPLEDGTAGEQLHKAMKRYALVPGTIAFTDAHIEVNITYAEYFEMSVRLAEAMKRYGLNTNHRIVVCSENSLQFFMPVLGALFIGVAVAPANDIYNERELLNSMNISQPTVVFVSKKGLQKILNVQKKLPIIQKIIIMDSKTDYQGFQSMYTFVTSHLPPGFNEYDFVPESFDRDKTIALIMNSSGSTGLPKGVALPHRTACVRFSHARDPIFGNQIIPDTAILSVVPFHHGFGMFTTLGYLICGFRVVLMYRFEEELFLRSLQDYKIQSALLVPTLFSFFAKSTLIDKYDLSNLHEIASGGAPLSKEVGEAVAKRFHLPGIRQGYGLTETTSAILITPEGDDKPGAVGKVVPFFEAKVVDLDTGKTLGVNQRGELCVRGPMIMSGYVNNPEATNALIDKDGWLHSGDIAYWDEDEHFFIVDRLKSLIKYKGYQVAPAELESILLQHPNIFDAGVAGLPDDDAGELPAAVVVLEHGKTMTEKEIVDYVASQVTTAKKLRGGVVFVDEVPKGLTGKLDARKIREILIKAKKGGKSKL
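Purified P. pyralis luciferase, 10 nM final, with Km-level 10 uM D-luciferin and 10 uM ATP in 50 mM Tris acetate pH 7.5, 10 mM Mg acetate, 0.01% Tween-20, 0.05% BSA; 6-point qHTS titration about 60 µM downward; luminescence read.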
ELG1 repair inh = blocks ELG1-dependent DNA repair in HEK293T cells | Potency, µM (titrated, usually from 46.1 µM), most hits filed as inhibitors | 330,000 tested, 2.3% active | AID 504467 | HEK293T ELG1-luciferase reporter, luminescence, 16 h; DNA damage induced by 5-fluorouridine; also: nearly all actives have a fitted effect of over 55% in size
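Step one: seed 2,000 cells per well. Step two: pin-transfer compound or DMSO alongside 5-fluorouridine. Step three: incubate 16 hr, 37 °C, 5% CO2. Step four: add ONE-Glo, wait 30 min, read luminescence.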
SMN2 splice enh = enhancers of SMN2 splice variant expression; HEK293 SMN2-luciferase splicing reporter, luminescence, 30-36 h; Potency, µM (highest dose often 46.1 µM), hits mostly activators; 210,000 tested, 2.8% active; AID 1458; also: nearly all actives have a fitted effect of over 55% in size
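qHTS luciferase splicing reporter: luminescence rises when SMN2 exon 7 is included in transfected HEK293 cells. Compound exposure lasted 30-36 h at 37C, with 4.5 mM final sodium butyrate as control, followed by a ONE-Glo read.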
Rab9 promoter act = Rab9 promoter activation. 320,000 tested, 2.8% active. Potency, µM (titrated, usually from 9.22 µM), hits mostly activators. Huh7 Rab9 promoter-luciferase reporter, luminescence, 24 h; also: nearly all actives have a fitted effect of over 60% in size
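Luminescence read-out: Huh7 cells stably expressing Rab9-luciferase, treated 24 h with compound at 37 °C, then lysed with luciferase reagent for 10 min at ambient before reading.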
Hits are given with their value; – = inactive; ? = inconclusive; · = no result shown; ! = not active in a repeat. Sampled rows, rich in hits. Any-hit rate of the full collection: about 9.4%. Calls follow the shape of the dose curve; as a rule, active = well fitted curve in the direction sought with a large enough effect; inconclusive = small, poorly fitted or top-dose-only effect, or another doubt; inactive = no such curve, though single readings can be large; an effect the other way counts as inactive or inconclusive.

SMILES	NPC1 prom act	ELG1 genotox	FLuc counter	ELG1 repair inh	SMN2 splice enh	Rab9 promoter act
Cc1ccc(-c2cc(C(=O)NNC(=O)c3csc(N4CCOCC4)n3)c3ccccc3n2)cc1	–	–	13.5µM	?	·	–
CCC(=O)Nc1cccc(-c2ccc(N3CCN(C)CC3)nn2)c1	2.51µM	?	6.75µM	?	·	?
COc1ccc(C2c3[nH]c4ccccc4c3C[C@H]3C(=O)N(C4CCN(Cc5ccccc5)CC4)CC(=O)N23)cc1OC (stereo partly drawn)	–	–	–	–	·	–
COC1=C/C(=C/c2c(N)n3cc(C)sc3nc2=O)C=CC1=O	–	–	3.8µM	?	–	–
O=c1[nH]c(/C=C/c2ccccc2[N+](=O)[O-])nc2ccccc12	?	–	–	?	–	?
CC(=O)c1cc(-c2ccc(F)cc2)n(CCC(=O)Nc2nc3ccc(C)cc3s2)c1C	·	·	–	·	·	·
CCOC(=O)c1cnn(-c2ccc(C(=O)Nc3cccc(C(C)=O)c3)cc2)c1N	·	·	–	·	·	·
CCOC(=O)c1c(C)oc2c1cc(O)c1ccccc12	?	?	2.39µM	?	–	–
O=C(O)/C=C/c1cnn(-c2ccccc2)c1	?	–	1.5µM	?	2µM	0.45µM
O=C(N/N=C/c1ccco1)c1cc(C2CC2)[nH]n1	?	?	13µM	?	·	?
O=C(C1CCCN(c2nnc(-n3cccc3)s2)C1)N1CCN(c2ccccc2)CC1 (stereo not drawn)	–	–	–	16.4µM	–	–
Cc1ccccc1-n1c(SCC(N)=O)nc2sc(-c3ccccc3)cc2c1=O	–	–	–	–	–	–
CCc1ccc(-c2nc(NC(=S)NC(=O)c3cccs3)sc2C)cc1	–	–	–	–	–	–
CCN(CCCNC(=O)c1cn(CC)c2ccc(S(=O)(=O)N(C)C)cc2c1=O)c1cccc(C)c1	–	–	–	23µM	–	–
CCC(C)NC(=O)CSc1nc2n[nH]c(C)c2c(=N)n1-c1cc(Cl)ccc1C (stereo not drawn)	·	·	–	·	·	·
O=C(O)c1cc(-c2ccc3c(c2)OCO3)nc2ccc(Cl)cc12	–	–	2.4µM	?	·	–
Oc1ccc(Cl)cc1/C=C/c1ccc2cccc(O)c2n1	–	?	21.3µM	–	–	–
Cc1cc(NC(=O)N2CCC(CN3CCCCCC3)CC2)ccc1Br	·	·	–	·	·	·
CCNC(=O)c1cnc2sc(N3CCCCCC3)nn2c1=O	·	·	–	·	·	·
Cc1noc(C)c1C(=O)OCC(=O)c1ccc[nH]1	–	–	–	–	–	–
COc1ccc(NC(=O)c2oc3ccc(S(=O)(=O)N4CCC5(CC4)OCCO5)cc3c2C)cc1	–	–	–	5.8µM	–	–
O=C(COC(=O)COc1ccccc1)Nc1ncc([N+](=O)[O-])s1	–	–	?	–	·	–
O=C(Nc1nc(-c2ccc(Br)cc2)ns1)c1ccccc1F	·	·	–	·	·	·
CCCCC1CCC(C(=O)Nc2ccccc2N2CCOCC2)CC1 (stereo not drawn)	–	–	·	–	·	–
Cc1cnc(C(=O)OCC(=O)c2cc(C)n(C)c2C)cn1	–	–	–	–	–	–
SMILES	NPC1 prom act	ELG1 genotox	FLuc counter	ELG1 repair inh	SMN2 splice enh	Rab9 promoter act
COc1ccccc1NC(=O)C1=C(C)Nc2nc(SCc3cc(C)ccc3C)nn2C1c1ccccc1 (stereo not drawn)	·	·	–	·	·	·
Cc1c(NS(C)(=O)=O)cccc1-c1nc2cccnc2s1	?	–	17µM	?	·	?
COc1ccc(CNc2nc3ccccc3n2C(C)C)c(O)c1	–	–	?	–	·	–
CCCc1cc(=O)[nH]c(Nc2ccc(O)cc2C)n1	·	·	–	·	–	·
Cc1ccc(NC(=O)C2OCCc3ccccc32)cc1Cl (stereo not drawn)	–	–	24µM	–	–	–
COc1ccc(-n2cnc3sc(-c4ccccc4)cc3c2=O)cc1	0.562µM	?	?	?	6.31µM	0.631µM
O=C(N/N=C/C1CCCCC1)c1cc(Cl)ccc1O	–	–	12µM	–	–	–
Cc1nn(C)c2c1c(C(F)(F)F)cc(=O)n2C(C)C(=O)NCc1ccccc1 (stereo not drawn)	·	·	–	·	·	·
COC(=O)C1=C(C)NC(=O)/C1=C\c1cc(C)n(-c2ccc(F)cc2)c1C	–	–	19µM	–	–	–
CN1c2ccccc2C(=O)C(=C2SCCCS2)S1(=O)=O	–	–	19µM	–	·	–
COc1cccc(C(=O)Nc2cccc(-c3ccc(N4CCOCC4)nn3)c2)c1	?	–	2.1µM	–	·	?
